The record followed here is PubChem BioAssay AID1347432 (National Center for Advancing Translational Sciences (NCATS), 2020).

The source made the active and inactive calls. Calls come from the whole dose curve; as a rule, active = well fitted curve in the direction sought with a large enough effect; inactive = no such curve, though single readings can be large or run the other way.

The target in this assay is Uracil-DNA glycosylase (Escherichia coli (strain K12)) (UniProt P12295). The assay can be described thus: Confirmatory (Round 2) qHTS assay for inhibitors of Activation Induced Cytidine Deaminase (AID): UDG counterscreen signal. As to conditions: FRET fluorescence, 4 h; series mostly up to 78.4 µM; activity change, negative = inhibition: at the top concentration. The source says:
Assay Provider (PI) Patricia Gearhart Ph.D. National Institute on Aging National Institute of Health (NIH), Bethesda, MD Assay Provider (PI) Rahul Kohli Ph.D. Perelman School of Medicine University of Pennsylvania, Philadelphia, PA Activation-Induced Deaminase (AID) is a cytosine deaminase which converts cytosine into uracil within stretches of ssDNA. The presence of uracil in DNA initiates a cascade of mutagenic DNA repair to introduce point mutations and DNA double strand breaks. Specific targeting of AID to the immunoglobulin heavy chain loci (Igh) promotes mutagenesis in the antibody variable region for somatic hypermutation (SHM) or switch regions leading to class switch recombination (CSR). However, AID also plays a role in accumulating unnecessary mutations across the genome. Mis-targeting of AID results in the initiation of tumor development and leads to greater drug resistance among cancer cells when continually expressed. To identify an AID inhibitor, a small molecule library will be screened in collaboration with NCATS core facility at NIH. To confirm biological function, inhibitors will be examined in an in vitro murine B-cell activation assay and subsequent secondary validation screens. Top molecules will be further screened to identify inhibitory efficacy against a wild type primary splenocytes assay. Using these approaches, we hope to identify a small molecule with great efficacy and low toxicity for use as a molecular probe to further characterize AID's intricacies, or even as a therapeutic. A FRET based analysis of cytosine deamination, was developed to identify potential inhibitors of AID catalytic activity. This screen has two signal output, Read 1 evaluates the AID inhibition response. The second readout (Read 2) evaluates UDG response and is uses as a counterscreen to exclude false positive inhibitors. Inhibition in AID and inactivity in the UDG signal is the desired outcome for this assay.
PROTOCOL TABLE SEQUENCE No. (e.g., 1, 2, 3, etc.); PARAMETER (e.g., Cells, Incubation, Reagent, etc.); VALUE; DESCRIPTION 1a; Reagent; 3 uL; [4/3x] 1 uM AID/2.67 U/mL UDG 1b; Reagent; 3 uL; 2 U/mL UDG 1c; Reagent; 3 uL; 1 uM AID 2a; Compound; 46 nL; Follow-up plates (0.64 uM - 10 mM) 2b; Control; 46 nL; ATA ([…] - 10 mM) 3; Time; 10 min; incubation at room temperature 4; Reagents; 1 uL; [4x] 250 nM DJC20 / 250 nM DJC23 [Substrate] 5; Time; 4 hr; incubation at room temperature 6; Reagent; 4 uL; [2x] 250 mM NaOH 7; Time; 15 sec; centrifuge at 1000 rpm 8; Time; 30 min; incubation at room temperature 9a; Detection; fluorescence (Read 1: AID); EnVision (PerkinElmer) plate reader, 540 excitation and 590 emission filters 9b; Detection; fluorescence (Read 2: UDG); EnVision (PerkinElmer) plate reader, 560 excitation and 665 emission filters NOTES (numbers refer to sequence above) 1a; Reagents were dispensed in a medium-binding black solid-bottom Greiner plates (789176F) using a BioRptr liquid dispenser. Dispense 3 uL of [4/3x] 1 uM AID (provided by Kohli lab) and [4/3x] 2 U/mL UDG (NEB M0280L) into columns 1, 2, 5 to 48. 1b; Dispense 3 uL of [4/3x] 2 U/mL UDG into column 3. 1c; Dispense 3 uL of [4/3x] 1 uM AID into column 4. 2a; Compound (7-points [uM]: 0.64; 3.2; 16; 80; 400; 2,000; 10,000; […]) double pin-transferred (Dip Factor = 2) using the Kalypsys (Wako USA) pintool equipped with a 1536 pinhead for a final concentration range of 7.32 nM - 114 uM. 2b; 10 mM Aurintricarboxylic Acid (Sigma A1895) (ATA, 8-point, n = 2, 1:2.5 dilution in column 2) double pin-transferred (Dip Factor = 2) using the Kalypsys (Wako USA) pintool equipped with a 1536 pinhead for a [final] range of 186 nM - 114 uM. 3; Room temperature incubation. 4; Dispense 1 uL of substrate mixture from the Kohli lab [4x] […] DJC20 and [4x] 250 nM DJC23 into columns 1 to 48 . 5; Room temperature incubation. 6; Dispense 4 uL of substrate mixture [2x] 250 mM NaOH into columns 1 to 48. 7; Centrifugation step to remove bubbles. […]
A general note: Quantitative high-throughput screening tests each substance at several concentrations.
On to `COc1ccccc1OCCSc1nc(-c2ccc(C(C)(C)C)cc2)nc2cc(=O)[nH]n12`, for which the “activity change, negative = inhibition” value is 0.173% (inactive). As to `O=c1cc2nc(-c3ccccc3)nc(SCCCn3ccnc3)n2[nH]1`, the “activity change, negative = inhibition” value was -4.89% (inactive).

In the case of `O=C(O)C1=CC(=C(c2ccc(O)c(C(=O)O)c2)c2ccc(O)c(C(=O)O)c2)C=CC1=O`, the Potency was 31.6 µM (active). For the compound `O=c1cc2nc(-c3ccccc3)nc(SCCOCCOc3ccccc3)n2[nH]1`, the “activity change, negative = inhibition” value is -151% (inactive). In the case of `Cc1noc(C)c1CCSc1nc(-c2ccccc2)nc2cc(=O)[nH]n12`, the “activity change, negative = inhibition” value was -26.1% (inactive).

As for `O=c1cc2nc(-c3ccccc3)nc(SCCCc3ccncc3)n2[nH]1`, the “activity change, negative = inhibition” value was 4.99% (inactive). Regarding `O=c1cc2nc(-c3ccccc3)nc(SCCN3CCC(F)(F)CC3)n2[nH]1`, the “activity change, negative = inhibition” value was 3.23% (inactive).

Turning to `CC(C)c1ccc2c(c1)c(SC(C)(C)C)c(CC(C)(C)C(=O)O)n2Cc1ccc(Cl)cc1`, the “activity change, negative = inhibition” value was -8.89% (inactive).

On to `Cn1ccnc1CCSc1nc(-c2ccccc2)nc2cc(=O)[nH]n12`, for which the “activity change, negative = inhibition” value was -5.27% (inactive). `CN1CCN(CCCSc2nc(-c3ccccc3)nc3cc(=O)[nH]n23)CC1`: the “activity change, negative = inhibition” value is -9.4% (inactive).
